From PubChem BioAssay (NCATS)
Records with an inconclusive call do not appear. Entries that show only a call come without a potency. Active and inactive are the calls of the source. Unless noted, calls follow the shape of the dose curve; as a rule, active = well fitted curve in the direction sought with a large enough effect; inconclusive = small, poorly fitted or top-dose-only effect, or another doubt; inactive = no such curve, though single readings can be large; an effect the other way counts as inactive or inconclusive. Numbered stars: 1 amine (or outer) side, 2 acyl side, 3 side chain; on linkers, the order of the positions; unused ones are H or OH. Bridge positions count the residues as written; N and C are the ends. Square brackets hold non-standard residues; d marks the D form. Peptide text beside a SMILES is read from it. * marks the point of attachment. ξ: configuration not given here. ΔAla(E,3-NHCONH2) = NC(=O)N/C=C(/N)C(=O)O; X1 = NC1=NCCC(C(N[*:1])C(=O)[*:2])N1; ξβ3hOrn = NCCCC(N)CC(=O)*; Dap = NC[CH](N)C(=O)O

Columns and labels:
[1] = target: Cytochrome P450 3A4 (Homo sapiens) (UniProt P08684); experiment: qHTS Assay for Inhibitors and Substrates of Cytochrome P450 3A4 (AID 884); also: nearly all actives have a fitted effect of over 50% in size
Method in brief: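 Luminescent readout of luciferin produced by CYP3A4 (20 nM) dealkylation of Luciferin-PPXE, 25 uM (its KM). NADPH-driven reaction ran 60 min at RT after 10 min compound preincubation; data scaled to 57 uM ketoconazole as 100% inhibition.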

[2] = Confirmation and Secondary Assay for Modulators of Hemoglobin Beta Chain Splicing at IVS2 654 locus (AID 910);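 also: HeLa cells stably carrying EGFP split by mutant beta-globin IVS2-654 intron; per-well total GFP intensity by laser scanning cytometry after 2-day treatment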
Method in brief: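 Readout: per-well total peak green fluorescence (488 nm ex, 500–520 nm em) from objects 5–250 µm, reflecting correct splicing of an EGFP-654 reporter. Compounds were applied for 2 days at 37 °C to overnight-plated HeLa EGFP-654 cells; controls were DMSO and 500 nM IVS2-654 PNA.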

[3] = Confirmation and Secondary Assay for Modulators of Hemoglobin Beta Chain Splicing at IVS2 705 locus (AID 930);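 also: HeLa cells stably expressing the EGFP-705 splicing reporter; GFP fluorescence per well restored by corrected splicing of the IVS2-705 intron in EGFP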
Method in brief: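 First, HeLa EGFP-705 cells are seeded at 500/well in Optimem with 2% FCS and left overnight. Next, compound or DMSO is added for 2 days. Finally wells are laser-scanned and total peak GFP intensity scored.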

[4] = qHTS Assay for Lipid Storage Modulators (AID 1519; calls by dose curve); conditions: Drosophila S3 cells, BODIPY lipid droplet/cell ratio, laser cytometry, cells loaded with oleic acid; for activity change, negative = inhibition: at 57.5 µM (top of the series)
Method in brief: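 Cells seeded at 5,000 per well were treated with compounds over a concentration series and loaded with oleic acid (400 uM, as added). Lipid droplet fluorescence (488 nm excitation, 500-530 nm channel) was read by laser-scanning cytometry and normalized to 20 uM Triacsin C.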

[5] = target: Ubiquitin carboxyl-terminal hydrolase 1 (Homo sapiens) (UniProt O94782); experiment: Inhibitors of USP1/UAF1: Pilot qHTS (AID 504865);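 also: rhodamine fluorescence freed from ubiquitin-rhodamine substrate followed over time; top concentration of the series differs between compounds; nearly all actives have a fitted effect of over 35% in size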
Method in brief: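 Deubiquitinase activity followed as kinetic rhodamine fluorescence release from 150 nM Ub-Rho. 1 nM USP1/UAF1 with compound, after 15 min room-temperature preincubation, in HEPES pH 7.8 buffer containing TCEP, EDTA, BSA and Tween-20.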

[6] = target: Cytochrome P450 3A4 (Homo sapiens) (UniProt P08684); experiment: qHTS Assay for Activators of Cytochrome P450 3A4 (AID 885); also: nearly all actives have a fitted effect of over 65% in size
Method in brief: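 Luminescent readout of luciferin formed from 25 uM Luciferin-PPXE (KM level) by 20 nM CYP3A4 in 200 mM KPO4, with 60 min NADPH-driven reaction at room temperature after 10 min compound exposure. Ketoconazole (57 uM) defined 100% inhibition.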

[7] = measured here: cell count channel max response
[8] = measured here: lipid channel max response

Sequence of Cytochrome P450 3A4 (Homo sapiens) (P08684 whole entry, looked up): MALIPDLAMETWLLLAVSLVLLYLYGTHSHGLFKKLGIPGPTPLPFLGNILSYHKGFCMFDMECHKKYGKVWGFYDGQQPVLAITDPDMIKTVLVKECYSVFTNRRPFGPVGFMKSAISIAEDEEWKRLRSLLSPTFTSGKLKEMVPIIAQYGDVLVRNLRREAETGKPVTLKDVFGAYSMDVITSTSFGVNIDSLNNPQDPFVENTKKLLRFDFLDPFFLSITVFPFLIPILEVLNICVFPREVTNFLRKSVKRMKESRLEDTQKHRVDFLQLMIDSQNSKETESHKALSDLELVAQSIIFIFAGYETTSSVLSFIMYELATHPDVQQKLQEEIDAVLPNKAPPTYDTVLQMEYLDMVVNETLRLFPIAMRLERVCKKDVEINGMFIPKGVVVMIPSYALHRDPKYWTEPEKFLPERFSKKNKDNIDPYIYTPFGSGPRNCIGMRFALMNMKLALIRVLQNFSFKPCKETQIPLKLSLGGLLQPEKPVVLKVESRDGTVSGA
Sequence of Ubiquitin carboxyl-terminal hydrolase 1 (Homo sapiens) (O94782 whole entry, looked up): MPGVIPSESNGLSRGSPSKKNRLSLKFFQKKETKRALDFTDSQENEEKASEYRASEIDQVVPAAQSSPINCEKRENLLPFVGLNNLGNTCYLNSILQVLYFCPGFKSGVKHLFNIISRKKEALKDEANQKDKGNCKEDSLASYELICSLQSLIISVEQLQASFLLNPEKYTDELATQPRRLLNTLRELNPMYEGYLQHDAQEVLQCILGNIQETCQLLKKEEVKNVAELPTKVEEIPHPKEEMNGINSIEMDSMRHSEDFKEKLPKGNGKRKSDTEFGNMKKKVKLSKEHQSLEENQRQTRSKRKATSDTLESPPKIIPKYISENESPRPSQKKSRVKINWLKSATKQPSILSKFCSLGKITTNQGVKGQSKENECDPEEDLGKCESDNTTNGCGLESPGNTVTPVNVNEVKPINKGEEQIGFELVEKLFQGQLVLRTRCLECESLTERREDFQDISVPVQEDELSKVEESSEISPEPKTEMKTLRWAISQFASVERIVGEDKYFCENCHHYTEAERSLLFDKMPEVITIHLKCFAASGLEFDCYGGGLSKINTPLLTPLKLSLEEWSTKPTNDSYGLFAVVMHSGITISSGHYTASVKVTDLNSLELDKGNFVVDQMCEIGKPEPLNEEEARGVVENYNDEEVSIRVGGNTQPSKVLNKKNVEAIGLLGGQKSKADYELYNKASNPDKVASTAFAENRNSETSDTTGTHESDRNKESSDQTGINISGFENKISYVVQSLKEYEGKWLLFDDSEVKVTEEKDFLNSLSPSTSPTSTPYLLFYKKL

Compound | Potency [1] | Potency [2] | Potency [3] | activity change, negative = inhibition [4] | max response [4, 7] [%] | max response [4, 8] [%] | Potency [5] | Potency [6]
Nc1ncnc2c1nc(Br)n2C1CC(O)C(CO)O1 (stereo not given) | inactive | inactive | inactive | 2.34% (inactive) | 9.06 | 11.8 | inactive | –
OCC(O)C(O)[C@H](O[C@H]1OC(CO)C(O)C(O)C1O)[C@H](O)CO (stereo not given in full) | inactive | inactive | inactive | 3.91% (inactive) | 11.8 | 16 | inactive | –
O=c1[nH]c(=O)n(C2CC(O)C(CO)O2)cc1C(F)(F)F (stereo not given) | inactive | inactive | inactive | 3.87% (inactive) | -2.79 | 3.03 | inactive | –
CC(=O)OC1CC2C(C)(C)C=CC(=O)[C@@]2(C)C2CC[C@@]3(C)C(c4ccoc4)OC(=O)C4OC43[C@]12C (stereo not given in full) | – | inactive | inactive | 5.35% (inactive) | -8.35 | -1.42 | inactive | inactive
C=C(C)C1Cc2c(ccc(C(=O)O)c2O)O1 (stereo not given) | inactive | inactive | inactive | 5.26% (inactive) | 17 | 23.8 | inactive | –
CC1CCC(C(C)(C)O)CC2=C1CCC2C (stereo not given) | inactive | inactive | inactive | 7.53% (inactive) | 9.89 | 15.9 | inactive | –
COc1cccc2c1CCC1=CC(=O)CC[C@@]12C | inactive | inactive | inactive | 11.4% (inactive) | 2.03 | 15.6 | inactive | –
C#C[C@]1(O)CCC2C3CCC4=Cc5oncc5C[C@@]4(C)C3CC[C@@]21C (stereo not given in full) | – | inactive | inactive | 9.19% (inactive) | 9.5 | 21.9 | inactive | inactive
C=C1CCC2C(CC2(C)C)C(=C)CC/C1=N/O (stereo not given) | – | inactive | inactive | 4.06% (inactive) | 4.09 | 9.2 | inactive | inactive
NCCCC(N)CC(=O)NCC1NC(=O)C(CO)NC(=O)C(N)CNC(=O)C(C2CCN=C(N)N2)NC(=O)/C(=C\NC(N)=O)NC1=O (stereo not drawn) (H-[Dap]S[Dap](ξβ3hOrn)[ΔAla(E,3-NHCONH2)][X1]; lactam 1-C; configuration not given here) | inactive | inactive | inactive | 2.39% (inactive) | 15.4 | 21.2 | inactive | –
CC(C)CC(N)C(=O)NC(C)C(=O)O (stereo not given) | inactive | inactive | inactive | 3.3% (inactive) | 18.5 | 21.6 | inactive | –
COc1ccc(C2OC3C(CO)OC(n4cnc5c(=O)[nH]c(N)nc54)C3O2)cc1 (stereo not given) | inactive | inactive | inactive | 1.28% (inactive) | 11.1 | 13.1 | inactive | –
COc1cc2cc[n+]3cc4c(OC)c(OC)ccc4cc3c2cc1OC | – | inactive | inactive | 10.9% (inactive) | 22.9 | 39.6 | inactive | inactive
C=CC(C1=CC(=O)C=CC1=O)c1ccccc1 (stereo not given) | – | inactive | inactive | 7.07% (inactive) | 8.2 | 16.8 | inactive | inactive
COc1ccc(C2Oc3cc(OC)cc(OC)c3CC2O)cc1 (stereo not given) | – | inactive | inactive | 5.15% (inactive) | 15.1 | 23.9 | inactive | inactive
CC(=O)OCC(=O)[C@@]1(O)CCC2C3CCC4=CC(=O)CC[C@]4(C)C3C(O)C[C@]21C (stereo not given in full) | inactive | inactive | inactive | 7.11% (inactive) | 10.3 | 18.3 | inactive | –
CC1(C)C(O)C=C[C@@]2(C)C1CC(=O)O[C@@]1(C)C3=CC(=O)OC(c4ccoc4)[C@]3(C)CCC21 (stereo not given in full) | – | inactive | inactive | 9.57% (inactive) | 1.87 | 14.6 | inactive | inactive
COc1cc(NS(C)(=O)=O)ccc1Cc1c2ccccc2nc2ccccc12 | inactive | inactive | inactive | 4.8% (inactive) | 13 | 21.3 | inactive | –
CC1CC[C@@]2(OC1)OC1CC3C4CC[C@@H]5CC(O)CC[C@@]5(C)C4CC[C@]3(C)C1C2C (stereo not given in full) | inactive | inactive | inactive | 4.69% (inactive) | 11.7 | 17.1 | inactive | –
CC1O[C@@H](O[C@H]2C(Oc3cc(O)c4c(c3)OC(c3ccc(O)cc3)CC4=O)OC(CO)C(O)C2O)C(O)C(O)C1O (stereo not given in full) | inactive | inactive | inactive | 6.1% (inactive) | 13 | 21.6 | inactive | –
CC1(C)CCC2(C(=O)O)CC[C@]3(C)C(=CCC4[C@]5(C)CCC(O)C(C)(C)C5C(O)C[C@]43C)C2C1 (stereo not given in full) | – | inactive | inactive | 10.3% (inactive) | 9.57 | 24.8 | inactive | inactive
COc1cc2c(cc1O)C(Cc1ccc(O)cc1)N(C)CC2 (stereo not given) | inactive | inactive | inactive | 2.46% (inactive) | 13.5 | 17.7 | inactive | –
Nc1nc2[nH]c(=O)[nH]c2c(=O)[nH]1 | inactive | inactive | inactive | -0.21% (inactive) | 10.7 | 11.7 | inactive | –
COc1ccc(-c2coc3c(O)c(OC)ccc3c2=O)cc1 | – | inactive | inactive | 2.6% (inactive) | 25.3 | 28.5 | inactive | inactive
COc1cc(O)cc(OC)c1OC | – | inactive | inactive | 1.28% (inactive) | -14 | -12.4 | inactive | inactive
